These results are taken from PubChem BioAssay AID2685 (National Center for Advancing Translational Sciences (NCATS), 2010).

The campaign covered roughly 320,000 compounds. About 2,100 (0.66%) were called active. Not shown: some 53% with an inconclusive outcome. Calls follow the shape of the dose curve; as a rule, active = well fitted inhibition curve with a large enough effect in the signal ratio, with a control signal flat (not every such curve was filed as active); inconclusive = small, poorly fitted or top-dose-only effect, or effect the other way, or a change in a side signal; inactive = flat fitted curve, though single readings scatter; the % refers to the signal ratio. Many of the other results were omitted from the sample, so actives are more common in it than they were.
Potency is read from the fitted curve at half-maximal effect.

The assay in a line: qHTS Assay for Lipid Storage Modulators in Drosophila S3 Cells.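 As to cell number change: cells counted by Cell Tracker Red CMTPX staining in the red channel.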 The conditions noted are these: BODIPY lipid droplet fluorescence, 18-24 h, cells fed with added oleic acid; cell number change: measured here: cell count max response; series mostly up to 46.1 µM. The method in brief:
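Drosophila S3 cells got compounds at several concentrations plus oleic acid (400 uM solution). Laser-scanning cytometry with 488 nm excitation read lipid droplets at 500-530 nm and cells at 575-640 nm. Percent activity was relative to 20 uM Triacsin C.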
(In general: Quantitative high-throughput screening tests each substance at several concentrations.)
As to `O=C(N/N=C/c1ccsc1)c1ccc2c(c1)OCO2`, the Potency result was “inactive” and the cell number change is 17%.
`COc1ccc(OC)c(C(=O)COC(=O)C(CCSC)NC(=O)COc2ccccc2)c1` (stereo not given): the Potency result was “inactive”.
Still for that read-out and setting: to `O=C(CSc1nc2ccccc2c(=O)n1-c1ccc(F)cc1)NC1CCS(=O)(=O)C1` (stereo not given) belongs “inactive”.
Regarding `CC(=O)N1N=C(c2ccccc2OC(=O)/C=C/c2ccccc2)CC1c1ccccc1` (stereo not given), the Potency entry was “inactive”.
`COc1cc(NC(=O)c2ccccc2NS(=O)(=O)c2ccc(Cl)s2)cc(OC)c1`: the Potency was 16.4 µM (active) and the cell number change was -19.8%.
For `Cc1nc(SCC(=O)NC(=O)NCCC(C)C)c2c(-c3cccs3)csc2n1` the same measures were “inactive” and 8.46%.
For `CC(=O)c1cccc(NC(=O)/C=C/c2ccc([N+](=O)[O-])s2)c1` the same measures were “inactive” and -6.6%.
For `CC1=NN(C(=O)Cc2ccc([N+](=O)[O-])cc2)C(O)(C(F)(F)C(F)(F)F)C1` (stereo not given) the same measures were “inactive” and 24%.
As to `Cc1ccccc1C1C(=O)c2ccccc2C1=O`, the Potency is 20.6 µM (active) and the cell number change stood at 14.4%.
For `COc1ccc(OC(=O)/C=C/c2ccc([N+](=O)[O-])cc2)cc1` the same measures were “inactive” and 3.89%.
In the case of `Cc1cc(C(F)(F)F)n2ncc(C(=O)O)c2n1`, the Potency is 14.6 µM (active).
As for `Cc1cccc(NC(=S)NN2CCN(C)CC2)c1C`, the Potency entry was “inactive” and the cell number change is 19.2%.
For `CN(C)S(=O)(=O)c1ccc(N2CCCC2)c(C(=O)Nc2ccccc2F)c1`, the Potency entry was “inactive” and the cell number change was 25.2%.
For `COc1ccc(OC)c(CCNC(=O)CCCc2nnc3n(C)c(=O)c4sccc4n23)c1` the same measures were 7.31 µM (active) and -24.6%.
With `CCNS(=O)(=O)c1ccc(Br)c(OC)c1`, the Potency is 25.9 µM (active) and the cell number change was -59.3%.
`CC(CNC(=O)CCCn1ncn2c(cc3occc32)c1=O)c1ccccc1` (stereo not given): the Potency entry is “inactive” and the cell number change is 24%.
Turning to `COc1ccc(NS(=O)(=O)c2cccc(C(=O)NCC(c3ccco3)N3CCCC3)c2)cc1` (stereo not given), the Potency result is “inactive” and the cell number change amounted to 21.4%.
For `COc1ccc(S(=O)(=O)Oc2cccc(C(=S)N3CCOCC3)c2)cc1`, in that order: “inactive” and -15.5%.
For `COc1ccccc1CN1CC(C(=O)NCc2cc(C(C)C)no2)CCC1=O` (stereo not given), in that order: “inactive” and 1.05%.
Regarding `O=C(/C=C/c1cccc([N+](=O)[O-])c1)Nc1ccc(NC(=O)c2cccs2)cc1`, the Potency entry is “inactive” and the cell number change was 5.37%.
Consider `CC(=O)NC12CC3CC(C1)CC(C(=O)OCC(=O)NC(=O)c1cccn1C)(C3)C2`, for which the Potency entry is “inactive” and the cell number change was -12.7%.
For `CCOC(=O)CC(/C(C)=N\O)c1ccccc1` (stereo not given), in that order: “inactive” and -0.923%.
As for `COc1ccc(/C=N/NC(=O)c2cccc(NC(=O)c3ccccc3Cl)c2)cc1`, the Potency result is “inactive” and the cell number change was -0.417%.
Consider `O=C(c1ccccc1)N1CCC(CC2CC(c3cccc(Br)c3)=NO2)(C(=O)NCC2CCCCC2)CC1` (stereo not given), for which the Potency result is “inactive” and the cell number change was 21.3%.
As for `CCc1nc2ccccc2c(C(=O)OCC(=O)NCc2ccco2)c1C`, the Potency entry is “inactive” and the cell number change turned out to be 16.5%.
As for `O=C(Nc1nccs1)c1cccc(S(=O)(=O)N2CCOCC2)c1`, the Potency entry is “inactive” and the cell number change came out at 0.981%.
For the compound `O=C(CCS(=O)(=O)c1ccccc1)Nc1ncc([N+](=O)[O-])s1`, the Potency was 4.61 µM (active) and the cell number change was -3.6%.
For `CCn1c(=S)sc2c(=O)n(CC(=O)Nc3ccccc3)c(C)nc21`, in that order: “inactive” and 22.9%.
For `CC(Oc1ccc(-c2nnco2)cc1)C(=O)N1CCOCC1` (stereo not given) the same measures were “inactive” and 6.36%.
For `CCCCCCCc1c(O)nc(SCCN2CCOCC2)[nH]c1=O`, in that order: “inactive” and 2%.
On to `C#CCN(C(=O)c1ccc(OC)c(OC2CCN(C(C)C)CC2)c1)C1CCCCC1`, for which the Potency result is “inactive” and the cell number change is 13.3%.
For `COc1ccc(NC(C)=O)cc1S(=O)(=O)NC(Cc1ccccc1)C(=O)O` (stereo not given) the same measures were “inactive” and -4.53%.
For `CC(=O)Nc1ccc(S(=O)(=O)c2ccc(C)cc2)cc1`, in that order: “inactive” and -22.1%.
For `Cc1ccc(-c2csc3ncnc(N4CCN(c5ccccc5O)CC4)c23)cc1` the same measures were “inactive” and 7.78%.
`COc1cccc(NC(=O)CCNS(=O)(=O)c2ccc3c(c2)CC(C)N3C(=O)C2CC2)c1` (stereo not given): the Potency entry is “inactive” and the cell number change is 4.78%.
For `O=C(CN1C(=O)/C(=C/c2ccccc2F)SC1=S)NC1C=CS(=O)(=O)C1` (stereo not given), in that order: 16.4 µM (active) and -4.2%.
On to `COc1ccccc1CNC(=O)COc1cc2c(c3oc(=O)cc(C)c13)CCC(C)(C)O2`, for which the Potency entry is “inactive” and the cell number change was 5.31%.
With `Cc1ccccc1NC(=O)CSc1ccc(-c2ccco2)nn1`, the Potency entry was “inactive” and the cell number change is -9.57%.
For `Cc1nn(-c2ccccc2)c(=S)n1-c1ccccc1`, in that order: 32.6 µM (active) and -7.47%.
As for `CC(C)(Oc1ccc(CCNC(=O)c2ccc(-c3ccccc3)o2)cc1)C(=O)O`, the Potency result was “inactive” and the cell number change is 7.48%.
Consider `Cc1nc2n(n1)C(c1ccccc1)C1=C(CC(c3ccco3)CC1=O)N2` (stereo not given), for which the Potency entry is “inactive”.
Take `CC(=O)c1cccc(NC(=O)N2CCCCCC2)c1`: the Potency entry is “inactive” and the cell number change is -8.42%.
As to `COc1ccc(Nc2ccncc2[N+](=O)[O-])cc1`, the Potency entry was “inactive” and the cell number change came to 12.3%.
Regarding `CC1CCCN(S(=O)(=O)c2ccc(NC(=O)CN3CCCCC3)cc2)C1` (stereo not given), the Potency result was “inactive” and the cell number change came out at -3.44%.
With `COc1ccc(N(C)S(=O)(=O)c2cccc(C(=O)NCC(c3ccco3)N3CCCC3)c2)cc1` (stereo not given), the Potency entry is “inactive” and the cell number change came out at 8.75%.
For `CC(=O)Nc1ccc(SCC(=O)c2ccc(Br)s2)cc1`, in that order: “inactive” and 5.88%.
With `CNC(=O)/C(C#N)=C/c1c(F)cccc1Cl`, the Potency was 10.3 µM (active) and the cell number change was -9.91%.
Turning to `CCOc1ncccc1C(=O)N(CC)CC(=O)NCc1ccc(F)cc1`, the Potency is 3.66 µM (active) and the cell number change was 4.96%.
For `Cc1ccc(NC(=S)N2CCC(N(C)CC3CCCO3)CC2)cc1C` (stereo not given) the same measures were “inactive” and 5.03%.
As to `O=C(Cc1cccs1)N(CC1CCCO1)C1(C(=O)NC2CCCC2)CCCCC1` (stereo not given), the Potency result is “inactive” and the cell number change turned out to be -0.501%.
For `COc1ccccc1-n1c(SCC(=O)N2CCCCC2)nc(O)c(Cc2ccccc2)c1=O` the same measures were “inactive” and -4.53%.
For `COc1nn(CC(=O)N2N=C(C)CC2(O)C(F)(F)F)cc1[N+](=O)[O-]` (stereo not given), in that order: “inactive” and 11.8%.
With `O=C(NCC(=O)N(Cc1ccccc1)C(C(=O)NC1CCCC1)c1ccncc1)c1ccco1` (stereo not given), the Potency entry was “inactive” and the cell number change amounted to -25%.
Turning to `CCOC(=O)C1CCCN(C(=O)C2CCN(c3nnc(-n4cccc4)s3)CC2)C1` (stereo not given), the Potency was 16.4 µM (active) and the cell number change is -17.4%.
For `COc1cc(OC)cc(C(=O)NC(=S)NNC(=O)Cc2cccs2)c1` the same measures were “inactive” and 0.453%.
For `CCOc1ccc2nc(SCC(=O)Nc3ccc4c(c3)OCCO4)[nH]c2c1` the same measures were “inactive” and -1.86%.
For `Cc1c(C)n(CCO)c2ncnc(Nc3ccc(F)cc3)c12`, the Potency entry was “inactive” and the cell number change is 17.8%.
For `CCOc1ccc(C(C(=O)NC2CCCC2)N(CCCO)C(=O)c2ccc(-c3ccccc3)[nH]2)cc1` (stereo not given) the same measures were “inactive” and 42.7%.
Regarding `CCn1c(=N)c(S(=O)(=O)c2ccc(C)cc2)cc2c(=O)n3ccccc3nc21`, the Potency entry is “inactive” and the cell number change amounted to 11.4%.
For `CS(=O)(=O)c1ncc(Cl)c(C(=O)Nc2ccc(OC(F)F)cc2)n1`, in that order: 18.4 µM (active) and -13.9%.
Take `COc1ccc(CCNC(=O)c2cc3c(=O)n4ccccc4nc3n(CCCN3CCOCC3)c2=N)cc1OC`: the Potency result is “inactive” and the cell number change was 3.54%.
As for `CCCCC1CCC(C(=O)N(C)CC(=O)Nc2cccc(F)c2)CC1` (stereo not given), the Potency is 0.651 µM (active) and the cell number change was 20.8%.
For `COc1ccccc1CNc1cncnc1`, in that order: “inactive” and 7.04%.
For the compound `Cc1cccc(C)c1NC(=S)NCCCN1CCCC1=O`, the Potency is 0.461 µM (active) and the cell number change was -0.836%.
For `COCCCNC(=O)c1cccs1`, in that order: “inactive” and 12.5%.
Consider `C(=N\Nc1ccc(-n2ccnc2)nn1)/c1ccccc1`, for which the Potency result is “inactive”.
Regarding `Cc1cc(Cn2nc(C(=O)NCc3cccc(Br)c3)cc2-c2ccccc2)on1`, the Potency was 13 µM (active) and the cell number change was 16.4%.
For `COc1ccccc1N1CCN(C(c2cc3cc(C)ccc3[nH]c2=O)c2nnnn2C2CCCC2)CC1` (stereo not given), in that order: “inactive” and 10.4%.
For `O=S(=O)(NCC(c1ccco1)N1CCN(c2ccccc2F)CC1)c1ccccc1` (stereo not given), the Potency entry is “inactive” and the cell number change is 26.9%.
Regarding `O=C(c1ccccc1)N1CCN=C1SCc1ccc([N+](=O)[O-])cc1`, the Potency entry is “inactive” and the cell number change is 12%.
Regarding `O=C(/C(=C/c1cccc(Cl)c1)c1nc2ccccc2[nH]1)c1ccccc1`, the Potency is 9.2 µM (active) and the cell number change is -22.6%.
`C=CCc1ccccc1OCCn1nnc2ccccc21`: the Potency result is “inactive” and the cell number change is -12.8%.
As for `CCc1ccc(NC(=O)CN2C(=O)CC(C)S(=O)(=O)c3ccccc32)cc1` (stereo not given), the Potency was 20.6 µM (active) and the cell number change was found to be 4.2%.
Regarding `CCN(C(=O)CSc1nc2ccc(OC)cc2[nH]1)C1CCS(=O)(=O)C1` (stereo not given), the Potency entry was “inactive”.
With `CCOC(=O)C1CCCN(C(=O)C2CCN(S(=O)(=O)c3c(C)noc3/C=C/c3ccccc3F)CC2)C1` (stereo not given), the Potency entry is “inactive” and the cell number change is 2.99%.
Consider `O=C(CSc1nnc2c(Cl)cc(Cl)cn12)N1CCN(S(=O)(=O)c2ccccc2)CC1`, for which the Potency result is “inactive” and the cell number change is 0.68%.
For `O=S1(=O)CC/C(=N\O)c2ccccc21` the same measures were “inactive” and 0.644%.
As to `COc1cccc(CNC(=O)CN(C)S(=O)(=O)c2ccc3c(c2)c(=O)n(C)c(=O)n3C)c1`, the Potency result is “inactive” and the cell number change was -15.3%.
For `Cc1nc(NCC2CCCO2)c2nnn(Cc3c(F)cccc3Cl)c2n1` (stereo not given), in that order: “inactive” and -5.53%.
Turning to `COc1ccc(CC(=O)OCC(=O)N2CCCc3ccccc32)cc1`, the Potency result was “inactive” and the cell number change came out at -4.06%.
For `CCc1nn(C(CC)C(=O)NCc2cccc(OC)c2OC)c(=O)c2cc3occc3n12` (stereo not given) the same measures were 10.3 µM (active) and -13.5%.
For `COc1cc(-c2noc(CCC(=O)NC3CCCC3)n2)cc(OC)c1OC` the same measures were “inactive” and -0.87%.
Take `CC(=O)NC(Cc1ccccc1)C(=O)OCC(=O)c1ccc(F)cc1` (stereo not given): the Potency result was “inactive”.
For `CSc1ccccc1NC(=O)CN(Cc1ccccc1)S(C)(=O)=O`, the Potency result is “inactive”.
In the case of `S=C(Nc1ccccn1)NC1CCCCC1`, the Potency result is “inactive” and the cell number change turned out to be -4.33%.
For `O=C(NC1CC2CCCC(C1)N2C(=S)NCCc1ccccc1)C1CC1` (stereo not given), in that order: “inactive” and -26.1%.
In the case of `Cc1ccc(OCc2nnc(SCC(=O)NC3CCCCC3)n2C)cc1`, the Potency entry was “inactive” and the cell number change is 20.5%.
For `CCN1C(=O)[C@H]2[C@@H](c3ccc(C)cc3)N3C(=O)N(c4ccccc4)C(=O)[C@@]3(CC)[C@H]2C1=O`, the Potency result was “inactive” and the cell number change stood at 16.2%.
For the compound `Cc1nc(Cl)sc1C(=O)Nc1cccc(Cl)c1`, the Potency entry was “inactive” and the cell number change worked out at 2.35%.
For `O=C(C#Cc1ccccc1)Nc1cccc(F)c1` the same measures were 1.16 µM (active) and -19.6%.
For `Cn1c(SCC(=O)NCc2ccco2)nnc1-c1ccccc1` the same measures were “inactive” and -3.55%.
For the compound `COc1ccccc1CNC(=O)C1CCN(S(=O)(=O)c2ccc(N3CCCC3=O)cc2)CC1`, the Potency result is “inactive” and the cell number change was 16.5%.
